# ELG1 repair inh: qHTS screen for small molecules that inhibit ELG1-dependent DNA repair in human embryonic kidney (HEK293T) cells expressing luciferase-tagged ELG1. HEK293T ELG1-luciferase reporter, luminescence, 16 h; DNA damage induced by 5-fluorouridine. Potency, µM (series often up to 46.1 µM), for inactives: at the highest dose activity change, negative = inhibition, usual class: inhibitors. 330,000 compounds, 2.3% hits. AID 504467, 2011; also: % is scaled to controls: 0 for no effect and ±100 for the full control effect; nearly all actives have a fitted effect of over 55% in size
#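 In this reporter screen, reduction of luminescence relative to DMSO vehicle indicated activity. Compounds and 5-fluorouridine were added together to 2,000 cells per well, incubated for 16 hr at 37 °C, then developed with ONE-Glo.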
# SMN2 splice enh: qHTS Assay for Enhancers of SMN2 Splice Variant Expression; Potency, µM (top dose mostly 46.1 µM), for inactives: at the top dose activity change, positive = activation, hits mostly activators; 210,000 compounds, 2.8% hits; HEK293 SMN2-luciferase splicing reporter, luminescence, 30-36 h; also: % of control where 0% means no effect; nearly all actives have a fitted effect of over 55% in size
#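 HEK293 cells carry an SMN2 […]–luciferase reporter in which exon 7 inclusion puts luciferase in frame. Cells were plated 10-12 h before compound addition, then incubated 30-36 h at 37C. ONE-Glo luminescence was read; sodium butyrate at 4.5 mM final served as control.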
# FLuc counter: qHTS profiling assay for firefly luciferase inhibitor/activator using purifed enzyme and Km concentrations of substrates (counterscreen for miR-21 project) | Luciferin 4-monooxygenase (Photinus pyralis), P08659 | purified FLuc, Km substrates, luminescence inhibition | Potency, µM (series often up to 57.5 µM), inactives show at the highest dose activity change, negative = inhibition, hits mostly inhibitors | 360,000 compounds, 6.9% hits | AID 588342, 2011;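 also: plate controls were vehicle for no effect and reference inhibitor for full effect; nearly all actives have a fitted effect of over 55% in size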
# Target sequence (P08659 whole entry, looked up): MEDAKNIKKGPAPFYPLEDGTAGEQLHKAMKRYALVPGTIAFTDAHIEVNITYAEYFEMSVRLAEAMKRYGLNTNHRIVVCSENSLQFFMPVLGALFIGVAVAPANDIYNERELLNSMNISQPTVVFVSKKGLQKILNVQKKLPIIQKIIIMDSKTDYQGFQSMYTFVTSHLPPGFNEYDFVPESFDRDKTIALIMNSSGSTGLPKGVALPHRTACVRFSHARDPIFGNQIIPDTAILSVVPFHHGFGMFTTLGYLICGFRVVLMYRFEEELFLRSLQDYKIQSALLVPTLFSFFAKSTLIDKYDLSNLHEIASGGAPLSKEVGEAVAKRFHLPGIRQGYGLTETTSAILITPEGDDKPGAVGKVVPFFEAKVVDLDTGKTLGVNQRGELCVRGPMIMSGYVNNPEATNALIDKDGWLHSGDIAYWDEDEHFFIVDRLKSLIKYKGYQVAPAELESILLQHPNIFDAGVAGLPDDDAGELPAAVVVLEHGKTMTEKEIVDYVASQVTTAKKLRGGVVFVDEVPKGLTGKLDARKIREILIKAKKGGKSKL
#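 Purified P. pyralis luciferase, 10 nM final, with Km-level 10 uM D-luciferin and 10 uM ATP in 50 mM Tris acetate pH 7.5, 10 mM Mg acetate, 0.01% Tween-20, 0.05% BSA; 6-point qHTS titration about 60 µM downward; luminescence read.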
# ELG1 genotox: qHTS screen for small molecules that induce genotoxicity in human embryonic kidney (HEK293T) cells expressing luciferase-tagged ELG1; HEK293T ELG1-luciferase reporter, luminescence, 16 h; Potency, µM (titrated, usually from 46 µM), inactives show top-dose activity change, positive = activation, hits mostly activators; 330,000 compounds, 1.3% hits; also: % of control where 0% means no effect; nearly all actives have a fitted effect of over 60% in size
#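 HEK293T cells expressing luciferase-tagged ELG1 were exposed to compound or DMSO vehicle for 16 hr at 37 °C and 5% CO2. Luciferase activity was then measured with ONE-Glo after 30 min at room temperature.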
# Rab9 prom act: qHTS Assay for Rab9 Promoter Activators; Huh7 Rab9 promoter-luciferase reporter, luminescence, 24 h; Potency, µM (series often up to 9.22 µM), for the others: at the highest dose activation, negative = inhibition, actives largely listed as activators; 320,000 compounds, 2.8% hits; also: % of control where 0% means no effect; nearly all actives have a fitted effect of over 60% in size
#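 Using Huh7 cells stably transfected with Rab9 promoter–luciferase, compounds were incubated 24 h at 37 °C, 5% CO2; luciferase luminescence was read 10 min after reagent addition.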
# NPC1 prom act: qHTS Assay for NPC1 Promoter Activators. 320,000 compounds, 2.4% hits. Potency, µM (series often up to 9.22 µM), for inactives: at the highest dose activation, most hits filed as activators. AID 485313, 2010. Huh7 NPC1 promoter luciferase reporter, 24 h; also: % of control where 0% means no effect; nearly all actives have a fitted effect of over 60% in size
#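 In 1536-well qHTS, Huh7 cells harboring an NPC1 promoter–luciferase construct received compound for 24 h; activation was quantified by luminescence following luciferase reagent addition.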
# Starred values were filed as active, the others as inactive; ? = inconclusive; · = not tested or not shown; [ ] = remark or other dose. This is a sample that favours compounds with a hit; in the whole collection about 9.3% have one here. Calls follow the shape of the dose curve; as a rule, active = well fitted curve in the direction sought with a large enough effect; inconclusive = small, poorly fitted or top-dose-only effect, or another doubt; inactive = no such curve, though single readings can be large; an effect the other way counts as inactive or inconclusive. Potency is read from the fitted curve at half-maximal effect.
SMILES,ELG1 repair inh,SMN2 splice enh,FLuc counter,ELG1 genotox,Rab9 prom act,NPC1 prom act
O=C(Nc1ccc2oc(-c3ccncc3)nc2c1)c1ccccc1,-4%,-16%,0%,2%,-2%,-4%
O=C(CNC(=S)N(Cc1ccccc1)Cc1ccccc1F)NCc1ccc(Cl)cc1,23µM*,-33%,4%,-7%,-6%,-6%
Cc1cc(Nc2ccccc2)nn1C(=O)c1ccc(Cl)cc1,?,-14%,9.5µM*,?,13%,-4%
COc1cc(CCN2C(=O)c3cccc4cccc(c34)C2=O)c(S(=O)(=O)NCCCO)cc1OC,5.8µM*,-17%,21µM*,1%,3%,-1%
COCCCNC(=O)Cn1nnc(-c2ccc(NC(=O)c3ccccc3OC)cc2)n1,?,-6%,-18%,1%,3%,14%
O=C(c1cnn(-c2ccccc2)c1)c1ccc2ccccc2c1O,?,13µM*,7.6µM*,?,?,?
CC(NC(N)=O)C(=O)Nc1ccc(Cl)c(S(=O)(=O)Nc2ccc(Cl)cc2)c1 (configuration not stated),-1%,-1%,-5%,-2%,-2%,-5%
COc1cc2c(cc1OC)C(CCN)=NCC2,·,-5%[9.22 µM],·,·,·,·
CCOc1cc(-c2ccc(OC(=O)c3ccc(OC)cc3)c(OC)c2)cc(=O)c2c(C)oc(C)c12,·,-10%,-11%,·,·,·
COc1ccc(/C=N\NC(=O)c2ccccc2)cc1COc1ccccc1,?,·,-20%,-10%,0%,-8%
CCn1c2ccccc2c2cc(NC(=O)COC(=O)c3ccccc3F)ccc21,22%,-51%,-1%,?,-5%,-2%
COc1ccc(CNc2nc3c(S(=O)(=O)c4ccccc4)nnn3c3ccc(Cl)cc23)cc1,·,7%,4%,·,·,·
COc1ccccc1CNC(=O)CSc1nnc(C)c2c(C)n(-c3ccccc3)nc12,·,·,-13%,·,·,·
NCCC[C@@H](CC(=O)N[C@@H]1CCNC[C@H]1C(=O)N[C@H](CC(=O)N[C@@H](CCC(=O)O)CC(=O)O)Cc1c[nH]c2ccccc12)NC(=O)C[C@H](Cc1ccccc1)NC(=O)[C@@H]1CCCC[C@H]1N,·,6%,·,·,·,·
CCOC(=O)C1(CCOc2ccccc2)CCN(Cc2cccc3c2OCO3)CC1,?,-44%,0%,-12%,-16%,-4%
CCOc1ncccc1C(=O)N(CCC(C)C)c1c(N)n(Cc2ccccc2)c(=O)[nH]c1=O,0%,·,·,-2%,·,·
O=C(Nc1ccc(S(=O)(=O)N2CCOCC2)cc1)c1cc([N+](=O)[O-])ccc1Cl,?,·,0%,?,4%,3%
CC1=c2c(oc3cc(O)c(Nc4c(C)cc(O)cc4O)c(C)c23)=CC(=O)C1=Nc1c(C)cc(O)cc1O,·,-22%[9.22 µM],·,·,·,·
CC(=O)c1cccc(NC(=O)N2CCCc3ccccc32)c1,?,0%,?,6%,12%,9%
CCn1ccnc1CNC(=O)C1CCC(=O)N(Cc2ccccc2F)C1 (configuration not stated),1%,·,-3%,4%,2%,1%
c1cc2cc(-c3c(-c4ccc5c(c4)OCO5)noc3-c3ccsc3)ccc2[nH]1,?,·,11µM*,15%,?,?
CCN(CC)c1ccc(NC(=O)COC(=O)c2cccs2)cc1,26%,-3%,12µM*,-1%,2%,-1%
Cc1c(O)ccc(/C=N/Nc2nc(-c3cccnc3)nc3ccccc23)c1O,5.2µM*,·,3.4µM*,12%,25%,18%
Cc1ccc(-n2ncc(-c3nnc(SCC(=O)NC4CCCC4)o3)c2N)cc1C,12µM*,-17%,?,-16%,18%,0%
Cc1cc(S(=O)(=O)Nc2nc(CN3CCOCC3)nc3sc4c(c23)CCC4)cc(C)c1C,17%,·,-2%,2%,-2%,1%
SMILES,ELG1 repair inh,SMN2 splice enh,FLuc counter,ELG1 genotox,Rab9 prom act,NPC1 prom act
COC(=O)c1c(NC(=O)c2ccc(C)cc2)csc1C,2%,·,11µM*,0%,-2%,-5%
Cc1cccn2c(=O)c3cc(C(=O)NCCc4ccccc4)c(=N)n(Cc4ccco4)c3nc12,15µM*,·,-1%,-8%,-6%,-6%
CCCCOc1ccc(-c2nnn(CCC(=O)N3CCOCC3)n2)cc1,?,-20%,12µM*,?,?,?
COC(=O)CNC(=O)[C@@]1(Cc2ccccc2)C=C[C@@H](C)N1C(=O)c1ccccc1,·,13µM*,·,·,·,·
O=C(c1cc2c(ccc3ccccc32)o1)N1CCN(c2ncc(C(F)(F)F)cc2Cl)CC1,7%,3%,2%,-1%,-7%,-1%
COc1ccc(N2CC(O)(c3ccc(OC(F)F)cc3)[N+]3=C2CCCC3)cc1 (configuration not stated),5%,-7%,0%,-3%,-1%,-5%
COc1ccc2ccccc2c1CNC(=O)CC1C(=O)NCCN1CC(C)(C)C (configuration not stated),13%,·,4%,1%,0%,0%
COc1ccc2nc3sc(C(=O)NCCN4CCc5ccccc5C4)cc3cc2c1,27%,4%,?,7%,13%,2%
CC(=O)N(/N=C1\Sc2ccccc2C1=O)c1ccccc1,?,14µM*,?,?,23%,23%
COc1ccc(N2CCN(C(=O)CSc3nc4c(c(=O)n(C)c(=O)n4C)n3C(C)C)CC2)cc1,21µM*,-26%,7%,-5%,-4%,4%
C=CCOC(=O)c1c(C)nc2cc3c(cc2c1C)OCO3,?,?,17µM*,7%,24%,19%
CC1CCN(C(=O)Cn2nnc(-c3ccccc3)n2)CC1,?,·,-17%,?,?,24%
CCn1c(CCCOc2ccc(Cl)cc2Cl)nnc1SCC(=O)Nc1cc(F)ccc1C,?,-8%,17µM*,-2%,11%,-5%
COc1ccccc1OC(=O)c1cc(Cl)nc2ccccc12,15%,-21%,?,-1%,-10%,2%
CC(C)c1ccc(C(=O)CSc2ncn[nH]2)cc1,?,29%,9.5µM*,?,?,?
CN1C2CCC1/C(=C\c1ccc(F)cc1)C(=O)/C2=C/c1ccc(F)cc1,18µM*,-39%,-1%,0%,-4%,4%
Cc1ccc(-c2cc3ncc(C#N)c(N)n3n2)cc1,?,?,-19%,?,2.8µM*,2.8µM*

# Compound activity as filed in PubChem.
